Source: PubChem BioAssay AID1159580 (chemical genetic matrix, 2015)
“And” between values parts separate entries of the source, which are not always exact repeats. Equal values may be shown once. Among all 5,500 compounds or so, about 2,000 (36%) were called active. Inconclusive results (about 18%) are left out. No stated cut-off is given here; in the data, active means normalized growth mostly below about 0.91 (no sharp cut-off); inconclusive means no clear call, values can overlap the other calls; inactive means mostly above about 0.92. This is one part of the list.

Assay: chemical genetic growth profiling, strain panel (AID 1159580);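 further: tested at 20 µM; growth read once vehicle control cultures reached saturation at 30 °C; 1 = growth at the plate median or of vehicle wells; lower values mean less growth of the strain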
Settings: growth OD

Measured: normalized growth

CCCOc1ccccc1-c1nc2n[nH]nc2c(=O)[nH]1
inactive: S. cerevisiae deletion strains, locus YJL187C, strain SWE1 (second series), hits give low values 0.992 | S. cerevisiae deletion strains, locus YJL187C, strain SWE1, hits give low values 1 | S. cerevisiae deletion strains, locus YJR043C, strain POL32, hits give low values 0.995 | S. cerevisiae deletion strains, locus YJR075W, strain HOC1, hits give low values 0.979 | S. cerevisiae deletion strains, locus YKL009W, strain mrt4, hits give low values 1 | S. cerevisiae deletion strains, locus YKL068W, hits give low values 0.999 | S. cerevisiae deletion strains, locus YKL085W, strain MDH1 (second series), hits give low values 1 | S. cerevisiae deletion strains, locus YKL085W, strain MDH1, hits give low values 1 | S. cerevisiae deletion strains, locus YKL160W, strain elf1, hits give low values 0.974 | S. cerevisiae deletion strains, locus YKL190W, strain CNB1, hits give low values 1 | S. cerevisiae deletion strains, locus YKR001C, strain vps1, hits give low values 1.01 | S. cerevisiae deletion strains, locus YKR026C, strain gcn3, hits give low values 1 | S. cerevisiae deletion strains, locus YKR091W, strain srl3, hits give low values 1 | S. cerevisiae deletion strains, locus YLL001W, strain dnm1, hits give low values 0.995 | S. cerevisiae deletion strains, locus YLL026W, hits give low values 1.01 | S. cerevisiae deletion strains, locus YLL041C, strain sdh2, hits give low values 0.994 | S. cerevisiae deletion strains, locus YLR027C, strain aat2, hits give low values 1.01 | S. cerevisiae deletion strains, locus YLR039C, strain RIC1, hits give low values 1.05 | S. cerevisiae deletion strains, locus YLR058C, strain SHM2, hits give low values 0.997 | S. cerevisiae deletion strains, locus YLR102C, strain apc9, hits give low values 1.01 | S. cerevisiae deletion strains, locus YLR221C, strain rsa3, hits give low values 0.995 | S. cerevisiae deletion strains, locus YLR258W, strain gsy2, hits give low values 1.03 | S. cerevisiae deletion strains, locus YLR262C, strain YPT6 (second series), hits give low values 0.997 | S. cerevisiae deletion strains, locus YLR262C, strain YPT6, hits give low values 1.02 | S. cerevisiae deletion strains, locus YLR268W, strain sec22, hits give low values 1.01 | S. cerevisiae deletion strains, locus YLR320W, strain mms22, hits give low values 1.02 | S. cerevisiae deletion strains, locus YLR330W, strain CHS5, hits give low values 1.01 | S. cerevisiae deletion strains, locus YLR342W, strain FKS1 (second series), hits give low values 1.04 | S. cerevisiae deletion strains, locus YLR342W, strain FKS1, hits give low values 1.01 | S. cerevisiae deletion strains, locus YLR357W, strain rsc2, hits give low values 1.01 | S. cerevisiae deletion strains, locus YLR370C, strain arc18, hits give low values 0.996 | S. cerevisiae deletion strains, locus YLR371W, strain rom2, hits give low values 1.02 | S. cerevisiae deletion strains, locus YLR384C, strain iki3, hits give low values 1 | S. cerevisiae deletion strains, locus YLR418C, strain cdc73, hits give low values 1.02 | S. cerevisiae deletion strains, locus YML016C, strain PPZ1, hits give low values 1 | S. cerevisiae deletion strains, locus YML032C, strain rad52, hits give low values 1.02 | S. cerevisiae deletion strains, locus YML120C, strain ndi1, hits give low values 0.997 | S. cerevisiae deletion strains, locus YML124C, strain tub3, hits give low values 1 | S. cerevisiae deletion strains, locus YMR058W, strain fet3, hits give low values 1.01 | S. cerevisiae deletion strains, locus YMR078C, strain ctf18, hits give low values 1.01 | S. cerevisiae deletion strains, locus YMR125W, strain sto1, hits give low values 1.01 | S. cerevisiae deletion strains, locus YMR129W, hits give low values 1 | S. cerevisiae deletion strains, locus YMR205C, strain PFK2, hits give low values 1.03 | S. cerevisiae deletion strains, locus YMR223W, strain ubp8, hits give low values 1.01 | S. cerevisiae deletion strains, locus YMR231W, strain pep5, hits give low values 1.01 | S. cerevisiae deletion strains, locus YMR307W, strain GAS1, hits give low values 1.08 and 0.984 | S. cerevisiae deletion strains, locus YNL067W, strain RPL9B, hits give low values 1 | S. cerevisiae deletion strains, locus YNL071W, strain lat1, hits give low values 1 | S. cerevisiae deletion strains, locus YNL153C, strain GIM3, hits give low values 1.04 | S. cerevisiae deletion strains, locus YNL175C, strain NOP13, hits give low values 1.02 | S. cerevisiae deletion strains, locus YNL197C, strain WHI3, hits give low values 1.01 | S. cerevisiae deletion strains, locus YNL209W, strain ssb2, hits give low values 1 | S. cerevisiae deletion strains, locus YNL224C, strain SQS1, hits give low values 1 | S. cerevisiae deletion strains, locus YNL233W, strain BNI4, hits give low values 0.995 | S. cerevisiae deletion strains, locus YNL248C, strain rpa49, hits give low values 0.957 | S. cerevisiae deletion strains, locus YNL250W, strain rad50, hits give low values 1 | S. cerevisiae deletion strains, locus YNL271C, strain bni1, hits give low values 1.01 | S. cerevisiae deletion strains, locus YNL298W, strain CLA4, hits give low values 1.02 | S. cerevisiae deletion strains, locus YNL307C, strain MCK1, hits give low values 1.02 | S. cerevisiae deletion strains, locus YNL322C, strain KRE1 (second series), hits give low values 0.998 | S. cerevisiae deletion strains, locus YNR049C, strain mso1, hits give low values 1 | S. cerevisiae deletion strains, locus YNR052C, strain pop2, hits give low values 1.01 | S. cerevisiae deletion strains, locus YOL006C, strain TOP1, hits give low values 1 | S. cerevisiae deletion strains, locus YOL012C, strain htz1 1.16 | S. cerevisiae deletion strains, locus YOL147C, strain pex11, hits give low values 1.01 | S. cerevisiae deletion strains, locus YOR001W, strain rrp6, hits give low values 0.971 | S. cerevisiae deletion strains, locus YOR061W, strain CKA2, hits give low values 1.01 | S. cerevisiae deletion strains, locus YOR069W, strain VPS5, hits give low values 1 | S. cerevisiae deletion strains, locus YOR070C, strain gyp1, hits give low values 0.999 | S. cerevisiae deletion strains, locus YOR080W, strain dia2, hits give low values 1.01 | S. cerevisiae deletion strains, locus YOR083W, strain WHI5 (second series), hits give low values 1.02 | S. cerevisiae deletion strains, locus YOR083W, strain WHI5, hits give low values 0.962 | S. cerevisiae deletion strains, locus YOR106W, strain vam3, hits give low values 0.981 | S. cerevisiae deletion strains, locus YOR136W, strain idh2, hits give low values 1.01 | S. cerevisiae deletion strains, locus YOR144C, strain elg1, hits give low values 1.01 | S. cerevisiae deletion strains, locus YOR184W, strain ser1, hits give low values 1.01 | S. cerevisiae deletion strains, locus YOR265W, strain rbl2, hits give low values 1 | S. cerevisiae deletion strains, locus YOR270C, strain vph1, hits give low values 0.98 | S. cerevisiae deletion strains, locus YOR290C, strain snf2, hits give low values 0.992 | S. cerevisiae deletion strains, locus YOR316C, strain cot1, hits give low values 1.01 | S. cerevisiae deletion strains, locus YPL051W, strain arl3, hits give low values 0.991 | S. cerevisiae deletion strains, locus YPL078C, strain atp4, hits give low values 0.981 | S. cerevisiae deletion strains, locus YPL106C, strain sse1, hits give low values 1.02 | S. cerevisiae deletion strains, locus YPL240C, strain hsp82, hits give low values 1.01 | S. cerevisiae deletion strains, locus YPR119W, strain clb2, hits give low values 1.01 | S. cerevisiae deletion strains, locus YPR141C, strain kar3, hits give low values 1 | S. cerevisiae deletion strains, locus YPR163C, strain tif3, hits give low values 1.02 | S. cerevisiae deletion strains, locus YPR167C, strain met16, hits give low values 1.02 | S. cerevisiae deletion strains, strain wtn01, hits give low values 1.02 | S. cerevisiae strains, strain wild type, hits give low values 1.01
